# Screens (PubChem)
# The entries come from a sample that favours hits as a whole.
# Dicer processing – inhibitors of Dicer pre-microRNA processing, primary screen, biochemical, cat-ELCCA, chemiluminescence; z-score at 25 µM; 47,000 compounds, 6% hits; cat-ELCCA pre-miR-21 Dicer processing; active compounds read high; Endoribonuclease Dicer (Homo sapiens), Q9UPY3; in the data active means z-score above about 3, passing the limit was not always enough;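 further: plate controls were vehicle for no effect and no enzyme for full effect; higher signal means more uncleaved substrate so more Dicer inhibition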
# * marks the source's active call; other numbers are inactive results.
SMILES,Dicer processing
c1ccc2[nH]c(CCc3nc4ccccc4[nH]3)nc2c1,0.25
CC(=O)Cn1cc(Cl)c(=O)c(Cl)c1,0.69
COCCOC(=O)C1=C(C)Nc2nc3ccccc3n2C1c1cccc(Cl)c1 (centres undefined),1.7
CC(C)(C)OC(=O)N[C@@H](Cc1ccccc1)C(=O)NNC(=S)NCC1CC1,2.1
COc1cccc(C2Oc3c(OC)cccc3C3CC(c4cc(OC)ccc4O)=NN32)c1 (centres undefined),2.6
COc1cc(C)c(S(=O)(=O)N2CCN(Cc3ccc4c(c3)OCO4)CC2)cc1C,0.76
O=C(c1ccncc1)N(c1ccc2oc(=O)sc2c1)S(=O)(=O)c1ccc(Br)cc1,2.1
CCOC(=O)C(=CNc1cc(C)no1)C(=O)OCC,-1.3
COc1cc(Cl)c(NC(=O)c2cccc(C(F)(F)F)c2)c(OC)c1,-2
CC1C/C(=N\Nc2ccc(I)cc2)c2cc(Cl)ccc2S1(=O)=O (centres undefined),4*
Cc1ccc(-c2cnc(NCc3cc(Br)ccc3F)n2C)cc1,3.6
CCOC(=O)/C(C#N)=C/c1ccc(C)o1,1.6
O=C(O)c1cc2n(n1)C(C(F)(F)F)CC(c1ccco1)N2 (centres undefined),-0.34
COc1ccc(OCc2nc(-c3cccs3)no2)cc1,0.06
C=C1c2cccc(O)c2C(O)=C2C(=O)[C@]3(O)C(O)=C(C(N)=O)C(=O)[C@@H](N(C)C)[C@@H]3[C@@H](O)[C@H]12,23*
O=C(O)C(c1ccccc1)(c1ccccc1)c1ccccc1,1.1
COc1ccccc1-c1coc2cc(OC(=O)c3ccc(Cl)cc3)ccc2c1=O,-0.87
Cc1ccccc1NC(NC(=O)c1ccccc1)(C(F)(F)F)C(F)(F)F,-0.49
c1ccc(-c2noc(-c3cccc4ccccc34)n2)nc1,1.3
COc1cccc2c1OC(c1ccc(F)cc1)C([N+](=O)[O-])=C2 (centres undefined),3.9*
CC(C)(Cc1nc2ccccc2[nH]1)C(=O)O,-1.3
N#Cc1c(NC(=O)c2ccc(Cn3cc(Cl)cn3)cc2)sc2c1CCCC2,0.74
Cc1cc(S(=O)(=O)/N=C/N(C)C)c(Cl)cc1Cl,-1.6
CCOC(=O)Cc1csc(NC(=O)CSCC(=O)O)n1,0.69
Cc1ccc(-c2cnc3c(-c4ccccc4)cnn3c2N)cc1,1.8
SMILES,Dicer processing
Cc1ccc(-c2cc3ccccc3[nH]2)cc1,16*
CSC1=N/C(=C\N(C)C)C(=O)N1CCOc1ccc(Cl)cc1,3.3*
Cc1c(C)c(C)c(S(=O)(=O)Oc2ccc(Cl)c(Cl)c2)c(C)c1C,0.31
O=S(=O)(c1ccc(Cl)cc1)n1cc2c(n1)CCOC2,-0.47
Cc1ccc(-c2c(Cl)sc(S(C)(=O)=O)c2C#N)cc1,-1.5
CCCNC(=O)Cn1cnc2c1c(=O)n(C)c(=O)n2C,-0.92
CC(=O)n1ccc(-c2ccc(C#Cc3ccccc3)cc2)n1,-1.5
O=C(Nc1ccc(Oc2ncnc3cc(Cl)ccc23)nc1)c1ccccc1,93
CC(C)c1c(O)nc(SCC(=O)N2CCc3ccccc32)n(-c2ccccc2)c1=O,-1.1
Cc1ccc(Nc2nc(-c3ccccc3)cs2)nc1,2.1
c1ccc(-c2noc(CSc3nnc(-c4cccs4)n3-c3ccccc3)n2)cc1,3.6*
O=C(Nc1nnc(Sc2ccnc3cc(Cl)ccc23)s1)c1cccs1,1.9
CC(=O)Oc1ccc2c(c1)C(=O)c1cc(OC(C)=O)ccc1-2,6.2*
CC(C)(C)C(=O)Oc1ccc2c(=O)c(Oc3ccccc3Br)coc2c1,-0.06
COc1ccccc1-c1nc(SCC(=O)c2ccccc2)n[nH]1,0.59
COc1ccc(OC)c(CNc2nc3ccccc3n2CCN2CCOCC2)c1,5.1*
O=C(O)c1ccc(N2C(=O)C3CCCCC3C2=O)cc1Cl (centres undefined),0.81
Cc1cc(Nc2nnc(-c3cccnc3Oc3ccccc3)s2)ccc1Br,0.06
O=C(O)CCC(=O)c1ccc(Cl)cc1,-0.17
COc1ccc(C2/C(=C(/O)c3ccc(C)cc3)C(=O)C(=O)N2CC(C)O)cc1OC (centres undefined),-0.96
COc1ccc(OC)c(S(=O)(=O)Nc2cc(Cl)c3oc(=O)sc3c2)c1,-0.17
CC1(C)Cc2c(c(N3CCOCC3)nc3sc(C(=O)c4ccccc4)c(N)c23)CO1,3.2*
Cc1c(C(=O)O)cc(C(C)(C)C)n1-c1ccccc1,0.95
COC(=O)CCC(CCC(=O)OC)(C(C)=O)C(=O)OC,1
COc1cc(S(=O)(=O)N2CCN(Cc3ccc4c(c3)OCO4)CC2)ccc1Cl,1.2
SMILES,Dicer processing
CCN(CC)c1ccc(NS(=O)(=O)c2ccccc2)cc1,4.8*
COC(=O)CCSc1nc2c(c(=O)[nH]1)C(C)(C1CCCCC1)Cc1ccccc1-2 (centres undefined),3.7*
Cc1c(CCC(C)C)c(-n2ccnc2)n2c(nc3ccccc32)c1C#N,3.5*
COc1ccc(-c2cnn3c(C(F)(F)F)cc(C)nc23)cc1OC,-0.43
CCCc1n(CC)c2ccccc2[n+]1CC(O)COc1ccccc1 (centres undefined),-0.03
S=C(NCCc1ccccc1)Nc1cc(Cl)c(Cl)cc1Cl,4.7*
CC(C)(C)C(=O)c1cn(CC(=O)O)c2ccccc12,0.33
COC(=O)c1sccc1Oc1ccc(Cl)cc1N1C(=O)CCC1=O,1.5
C(=N\Nc1ncnc2sc(-c3ccccc3)cc12)/c1ccncc1,2.8
O=C(Nc1nccc2ccccc12)c1cccs1,2.6
CCOC(=O)c1ncoc1-c1ccc(Cl)cc1,-0.27
CCOC(=O)c1c(C)nc2ccc(Cl)cc2c1-c1ccccc1,0.82
O=C(c1ccc(Cl)cc1)n1cc2c(n1)-c1cc(Cl)ccc1SC2,-0.37
COc1ccc(NC(=O)Nc2cccc(NC(=O)Nc3ccc(OC)cc3)c2F)cc1,-0.32
CC1=C(C(=O)OCCOc2ccccc2)C(c2ccc3c(c2)OCO3)C2=C(CC(C)(C)CC2=O)N1 (centres undefined),2.1
CC(C)Sc1c(Cl)cccc1NC(=O)c1ccc(Cl)cc1,-1.6
NCC(=O)NC(Cc1ccccc1)C(=O)O (centres undefined),1.4
CN(C)c1cnn(-c2cnc3ccccc3n2)c(=O)c1Cl,-0.18
Cc1sc2nc(-c3ccccc3)oc(=O)c2c1C,1.5
CCCCc1c(O)nc(SCCN(CC)CC)n(-c2ccccc2)c1=O,3.3*
CN1C(=O)c2cccc3c(S(=O)(=O)NCCCC(=O)O)ccc1c23,0.78
COc1ccc(-c2nnc(SCc3ccc(Br)cc3)o2)c(OC)c1,67
C=CCn1c2ccccc2c2nnc(SCC(=O)Nc3cc(C)on3)nc21,0.28
CN(C)/C=C1\CCCc2ccccc2C1=O,3.4*
CCOC(=O)C1=NN(c2ccccc2OC)C2C(=O)N(c3ccc(Br)cc3)C(=O)C12 (centres undefined),0.79
Cn1ncc(C(=O)O/N=C(\N)c2ccc(C(C)(C)C)cc2)c1-n1cccc1,-1.3
